# The panel holds about 83,000 compounds, 20% with a hit somewhere; the sample as a whole holds those more often.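 A percent growth of 40 corresponds to 60% growth inhibition; 0 means no net growth; -100 means all cells died. Active threshold: below 10.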 Values without a mark were called inactive. Activity calls are given as the source filed them.
# Test system: DU-145 prostate
# Assay: NCI-60 one-dose screen, 48 h (100 = growth as untreated, 0 = no growth, -100 = all killed)
# Conditions: 10 µM unless noted
row,SMILES,growth
1,CCCCN(CCCC)c1ccc(C(=N)c2ccc(N(CCCC)CCCC)cc2)cc1,-98.6% (active)
2,Clc1ccc(-c2nc3ccccc3s2)cc1Cl,112%
3,Cc1nc2c3c(ncn2n1)Oc1c(c(=O)[nH]c2ccccc12)C3c1ccc(Cl)cc1 (centres undefined),112%
4,O=C(NNC(=S)Nc1ccccc1)c1cc2ccc1CCc1ccc(cc1)CC2,77.5%
5,O=C(Nc1ccc2c(c1)OCCO2)C(=O)c1c[nH]c2ccccc12,7.38% (active)
6,COc1ccc2c(c1)C(c1cc(OC)c3c(c1)OCO3)C1=C(COC1=O)N2 (centres undefined),3.41% (active)
7,Fc1ccc(Nc2nc(NCCNc3ccnc4cc(Cl)ccc34)nc(N3CCOCC3)n2)cc1,75%
8,S=c1[nH]nc(-c2cc3ccc2CCc2ccc(cc2)CC3)n1-c1ccccc1,101%
9,CC(C)(C)NCCC(O)c1cc2c(Cl)cc(Cl)cc2c2cc(C(F)(F)F)ccc12 (centres undefined),-95.1% (active)
10,COc1ccc2cc(-c3ccc(-c4ccc(C(=N)N)cc4)s3)ccc2c1,61%
11,CCN(CC)CCC(CNc1c2ccc(Cl)cc2nc2ccc(OC)cc12)c1ccccc1 (centres undefined),-23.3% (active)
12,Cc1ccc(S(=O)(=O)C2=C3C(=C(c4ccccc4)c4ccccc43)CN(S(=O)(=O)c3ccc(C)cc3)C2)cc1,68.2%
13,Cc1ccc(S(=O)(=O)NCCNc2nccc(-c3c(-c4cccc(N)c4)nc4sccn34)n2)cc1,96.9%
14,CC(C)NCCCNC1=C(Cl)C(=O)c2ccccc2C1=O,47.8%
15,COc1cccc(CC(C)=C(c2ccc(OCCN(C)C)cc2)c2ccc(OCCN(C)C)cc2)c1,22.1%
16,S=c1[nH]nc(-c2cc3ccc2CCc2ccc(cc2)CC3)n1C1CC1,108%
17,COc1ccc(Nc2[nH]n3c(=O)cc(-c4ccccc4)nc3c2C(=O)Nc2ccc(C)cc2)c(OC)c1,118%
18,O=c1[nH]c2ccc(Br)cc2c2c1C(c1ccc(Cl)cc1)c1c(ncn3nc(-c4ccco4)nc13)O2 (centres undefined),90%
19,COc1cc(-c2nn(-c3cccc(NC(=O)Nc4cc(C(F)(F)F)cc(C(F)(F)F)c4)c3)cc2-c2ccncc2)ccc1Cl,3.89% (active)
20,COc1cc(/C=C/C(=O)N2CCN(C(=O)/C=C/c3cc(OC)c(OC)c(OC)c3)CC2)cc(OC)c1OC,109%

row,SMILES,growth
1,CCN(CC)CCOC(=O)C(c1ccccc1)(c1ccccc1)C(C)C,99%
2,C=C[C@@H]1C[C@H](O)Cc2c(C)cc(C)cc2N1,102%
3,N=C(N)c1ccc(-c2cc(Cl)cc(Cl)c2)cn1,99.5%
4,CCCCCCCCCCCCNC(=O)[C@H]1CSC(c2ccsc2)N1 (some centres undefined),-85.8% (active)
5,O=C(NCc1cn(Cc2cccc(Oc3ccccc3)c2)nn1)c1cccnc1Nc1ccc(F)cc1,63.6%
6,CCN1CCN(CC(=O)N2c3cccc4cccc(c34)N(C(=O)CN3CCN(CC)CC3)C2c2cn(-c3ccccc3)nc2-c2cccc([N+](=O)[O-])c2)CC1,28.3%
7,O=S(=O)(NCCCNc1nccc(-n2ccc3cccnc32)n1)c1ccc(Br)cc1,104%
8,COC(=O)C(Sc1ccc(Cl)cc1)C1SC(=S)N(Cc2ccccc2)C1=O (centres undefined),102%
9,Cc1ccc2[nH]c(=O)c3c(c2c1)Oc1ncn2nc(-c4ccco4)nc2c1C3c1ccc(Cl)cc1 (centres undefined),98.5%
10,c1ccc(-c2cn(-c3ccccc3)c(-c3ccccc3)n2)cc1,71.4%
11,CCN(CC)CCCC(C)Nc1c2ccc(Cl)cc2nc2cc(OC)c(OC)cc12 (centres undefined),22.6%
12,CN(C)c1cccc2c(S(=O)(=O)/N=C(\N)Nc3nc4ccccc4s3)cccc12,96%
13,O=C(Nc1ccc(Cl)c(Cl)c1)NS(=O)(=O)c1cnccc1Oc1ccc(F)cc1,78.5%
14,Cc1ccc2nc(Cl)cc(=O)n2c1,124%
15,Cn1ccc(=O)c(S(N)(=O)=O)c1,119%
16,COc1ccc(-c2c(N)n[nH]c2-c2cc3c(c(OC)c2OC)OCO3)cc1,108%
17,CC(=O)Oc1csc(N(C(C)=O)c2cccc(C(F)(F)F)c2)n1,99.2%
18,C=C1CCC2C3(C)COC(C)(C)OC3CCC2(C)C1C/C=C1/C(=O)OCC1Oc1ccccc1OC (centres undefined),78.9%
19,COc1ccc(/C=C\c2cc(OC)c(OC)c(OC)c2)cc1OC(=O)c1cccc(Cn2cc(CCOC(=O)c3cccc(Cn4nnc5c4C(=O)c4ccccc4C5=O)c3)nn2)c1,7.26% (active)

# Test system: K-562 leukemia
# Assay: as above
# Conditions: 10 µM unless noted
row,SMILES,growth
1,Cc1nc2c3c(ncn2n1)Oc1c(c(=O)[nH]c2ccccc12)C3c1ccc(Cl)cc1 (centres undefined),94.3%
2,O=C(NNC(=S)Nc1ccccc1)c1cc2ccc1CCc1ccc(cc1)CC2,43.4%
3,O=C(Nc1ccc2c(c1)OCCO2)C(=O)c1c[nH]c2ccccc12,12.2%
4,COc1ccc2c(c1)C(c1cc(OC)c3c(c1)OCO3)C1=C(COC1=O)N2 (centres undefined),12%
5,Fc1ccc(Nc2nc(NCCNc3ccnc4cc(Cl)ccc34)nc(N3CCOCC3)n2)cc1,1.44% (active)
6,S=c1[nH]nc(-c2cc3ccc2CCc2ccc(cc2)CC3)n1-c1ccccc1,87%
7,CC(C)(C)NCCC(O)c1cc2c(Cl)cc(Cl)cc2c2cc(C(F)(F)F)ccc12 (centres undefined),-72.2% (active)
8,COc1ccc2cc(-c3ccc(-c4ccc(C(=N)N)cc4)s3)ccc2c1,40%
9,CCN(CC)CCC(CNc1c2ccc(Cl)cc2nc2ccc(OC)cc12)c1ccccc1 (centres undefined),-21.8% (active)
10,Cc1ccc(S(=O)(=O)C2=C3C(=C(c4ccccc4)c4ccccc43)CN(S(=O)(=O)c3ccc(C)cc3)C2)cc1,18%
11,Cc1ccc(S(=O)(=O)NCCNc2nccc(-c3c(-c4cccc(N)c4)nc4sccn34)n2)cc1,67.1%
12,CC(C)NCCCNC1=C(Cl)C(=O)c2ccccc2C1=O,-41.9% (active)
13,COc1cccc(CC(C)=C(c2ccc(OCCN(C)C)cc2)c2ccc(OCCN(C)C)cc2)c1,-61.4% (active)
14,S=c1[nH]nc(-c2cc3ccc2CCc2ccc(cc2)CC3)n1C1CC1,97.9%
15,COc1ccc(Nc2[nH]n3c(=O)cc(-c4ccccc4)nc3c2C(=O)Nc2ccc(C)cc2)c(OC)c1,68.4%
16,O=c1[nH]c2ccc(Br)cc2c2c1C(c1ccc(Cl)cc1)c1c(ncn3nc(-c4ccco4)nc13)O2 (centres undefined),80%
17,COc1cc(-c2nn(-c3cccc(NC(=O)Nc4cc(C(F)(F)F)cc(C(F)(F)F)c4)c3)cc2-c2ccncc2)ccc1Cl,-10.7% (active)
18,COc1cc(/C=C/C(=O)N2CCN(C(=O)/C=C/c3cc(OC)c(OC)c(OC)c3)CC2)cc(OC)c1OC,98.7%

row,SMILES,growth
1,CCN(CC)CCOC(=O)C(c1ccccc1)(c1ccccc1)C(C)C,85.7%
2,C=C[C@@H]1C[C@H](O)Cc2c(C)cc(C)cc2N1,92%
3,N=C(N)c1ccc(-c2cc(Cl)cc(Cl)c2)cn1,17.5%
4,CCCCCCCCCCCCNC(=O)[C@H]1CSC(c2ccsc2)N1 (some centres undefined),-57% (active)
5,CCN1CCN(CC(=O)N2c3cccc4cccc(c34)N(C(=O)CN3CCN(CC)CC3)C2c2cn(-c3ccccc3)nc2-c2cccc([N+](=O)[O-])c2)CC1,-52.9% (active)
6,O=S(=O)(NCCCNc1nccc(-n2ccc3cccnc32)n1)c1ccc(Br)cc1,101%
7,COC(=O)C(Sc1ccc(Cl)cc1)C1SC(=S)N(Cc2ccccc2)C1=O (centres undefined),44%
8,Cc1ccc2[nH]c(=O)c3c(c2c1)Oc1ncn2nc(-c4ccco4)nc2c1C3c1ccc(Cl)cc1 (centres undefined),93.2%
9,c1ccc(-c2cn(-c3ccccc3)c(-c3ccccc3)n2)cc1,-51.5% (active)
10,CCN(CC)CCCC(C)Nc1c2ccc(Cl)cc2nc2cc(OC)c(OC)cc12 (centres undefined),-16.4% (active)
11,CN(C)c1cccc2c(S(=O)(=O)/N=C(\N)Nc3nc4ccccc4s3)cccc12,21.9%
12,O=C(Nc1ccc(Cl)c(Cl)c1)NS(=O)(=O)c1cnccc1Oc1ccc(F)cc1,19.6%
13,Cn1ccc(=O)c(S(N)(=O)=O)c1,93.4%
14,COc1ccc(-c2c(N)n[nH]c2-c2cc3c(c(OC)c2OC)OCO3)cc1,98.4%
15,CC(=O)Oc1csc(N(C(C)=O)c2cccc(C(F)(F)F)c2)n1,105%
16,C=C1CCC2C3(C)COC(C)(C)OC3CCC2(C)C1C/C=C1/C(=O)OCC1Oc1ccccc1OC (centres undefined),21.7%
17,COc1ccc(/C=C\c2cc(OC)c(OC)c(OC)c2)cc1OC(=O)c1cccc(Cn2cc(CCOC(=O)c3cccc(Cn4nnc5c4C(=O)c4ccccc4C5=O)c3)nn2)c1,8.24% (active)

# From PubChem BioAssay (NCI)
